# Vaccinia Venus: vaccinia inhibition (Venus reporter); Vaccinia virus Venus reporter expression, fluorescence; 330,000 compounds, 0.46% hits; AID 720580; Potency, µM (doses to about 36.5 µM), for inactives: at the highest dose activity change, negative = inhibition, usual class: inhibitors; calls by dose curve; tested in A549 cells; further: potency means the concentration at half of the fitted maximal effect; nearly all actives have a fitted effect of over 30% in size
# HCV inh: inhibitors of hepatitis C virus infection; Huh7.5.1 HCVcc-Cre infection, luciferase reporter, 44 h; Potency, µM (series often up to 41.8 µM), without a hit: at the top dose activity change, negative = inhibition, actives largely listed as inhibitors; 340,000 compounds, 3.4% hits; active means well fitted inhibition curve with a large enough effect; inconclusive means small, poorly fitted or top-dose-only effect, or another doubt; inactive means no such curve, though single readings can be large or run the other way; further: potency means the concentration at half of the fitted maximal effect
#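 Infectious HCVcc-Cre (~0.5 moi) was added to cells just after compound, with cells seeded 4 h earlier at 1,000 per well. Luciferase activity after 44 h culture reported infection; substrate was incubated 15 min at room temperature before reading.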
# VACV mCherry inh: inhibitors of vaccinia virus infection (mCherry reporter signal). Vaccinia virus mCherry reporter infection, fluorescence. Potency, µM (doses to about 36.5 µM), inactives show at the highest dose activity change, negative = inhibition, most hits filed as inhibitors. 310,000 compounds, 0.63% hits. AID 720579; calls by dose curve; tested in A549 cells; further: potency means the concentration at half of the fitted maximal effect; nearly all actives have a fitted effect of over 35% in size
# HCMV inh: human cytomegalovirus inhibition; HFF cells, HCMV-luciferase reporter, 72 h; stronger effect = lower value; 410,000 compounds, 4.5% hits; activity change, negative = inhibition, % at 57.5 µM; in the data active means activity change below about -60%; inconclusive means no clear call, values can overlap the other calls; inactive means above about -39%
#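 Two compound doses tested in HFFs infected with HCMV-luciferase, MOI 1 PFU/cell, 72 h at 37C. Lysate luminescence read with OneGlo; data normalized against buffer-only and 10uM Salinomycin inhibitor controls.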
# FMDV inh: antivirals against foot and mouth disease virus; FMDV antiviral cell-based qHTS; Potency, µM (titrated, usually from 57.9 µM), for inactives: at the highest dose activity change, negative = inhibition, hits mostly inhibitors; 410,000 compounds, 1.2% hits; calls by dose curve; tested in HEK293T cells; further: read-out not given here; potency means the concentration at half of the fitted maximal effect; nearly all actives have a fitted effect of over 45% in size
# * hit, by the source's call; i = inactive; ? = inconclusive; . = no result shown; + = active, no number; [ ] = remark or other dose. Sampled rows, rich in hits. Any-hit rate of the full collection: about 7.3%. On the % scale 0 is the no-effect control and ±100 the full control effect.
SMILES,Vaccinia Venus,HCV inh,VACV mCherry inh,HCMV inh,FMDV inh
CCN(C(=O)c1cc2c(=O)oc3ccccc3c2s1)c1ccc(C)c(C)c1,8.4%,.,6.0%,-5.8,-15.3%
O=C(Nc1ccncc1)C1C(=O)c2ccccc2N(Cc2ccccc2)C1=O (stereo unspecified),?,.,-7.5%,.,.
COc1cccc(N2CCN(C(=O)C3CCC(CNS(=O)(=O)c4ccc(Br)s4)CC3)CC2)c1 (stereo unspecified),-19.7%,.,-29.2%,-15.2,17.8µM*
CCOc1ccc2nc(N3CCCC(C(=O)Nc4ccc(OC)c(Cl)c4)C3)sc2c1 (stereo unspecified),-22.8%,.,-14.1%,37.5,0.0%
CCCN(CC(=O)Nc1ccccc1C)C(=O)CCl,4.47µM*,7.08µM*,4.47µM*,-98.7*,12.6µM*
Cc1ccc2nc(-c3ccccn3)cc(C(=O)Nc3ccc(S(=O)(=O)N4CCOCC4)cc3)c2c1,-2.1%,?,0.9%,0.3,-24.0%
Cn1ncc(Cl)c1C(=O)N1CCN(c2ccccc2)CC1,.,19.4%,.,-8.2,-5.3%
CCCCSCCCNC(=O)CN1C(=O)COc2ccc(S(=O)(=O)N3CCCC3)cc21,-11.4%,.,-16.8%,-9.9,-25.0%
CCCCCCOc1ccc(/C(C)=N/NC2=NCCN2)cc1,.,11.2µM*,.,-96.2*,-17.7%
CCCC(=O)Nc1cccc(NC(=O)c2ccc([N+](=O)[O-])cc2Cl)c1,-13.0%,7.94µM*,i,?,-15.7%
COc1ccccc1CNC(=O)CC(c1ccc(F)cc1)N1Cc2ccccc2C1=O (stereo unspecified),-5.9%,.,-4.6%,-73.3*,20.3%
CC(C)C[C@@H](CN1CCCC1CN1C(=S)NC[C@@H]1Cc1ccccc1)N1C[C@H](Cc2ccc(O)cc2)N(CC2CCCCC2)C1=S (stereo partly specified),-8.3%,.,8.1%,-73.1*,-24.0%
Cc1ccc2ncnc(NCc3ccco3)c2c1,-26.8%,.,16.7%,.,.
COc1cccc(NC(=O)CSc2nnc3[nH]c(=O)cc(-c4ccccc4)n23)c1,-15.3%,.,i,18.7,26.8%
Cc1[nH]nc2c1C(c1cccs1)C(C#N)=C(N)O2 (stereo unspecified),-5.1%,14.1%,-7.7%,22.6,?
CCOC(=O)c1c(-c2ccccc2)oc2ccc(OC(C)=O)cc12,-23.7%,11.2µM*,?,7.6,.
CN1CCN(C(CNC(=O)c2c(F)cccc2F)c2ccc3c(c2)OCO3)CC1 (stereo unspecified),-2.1%,.,-2.5%,9.0,3.8%
Cc1scc(C(=O)N/N=C/c2ccc(OC(C)C)cc2)c1C,-1.2%,-16.3%,-11.4%,9.1,23.1%
CC(=O)N1CCc2cc(Br)cc(S(=O)(=O)NCCCN(C)Cc3ccccc3)c21,-2.0%,-21.6%,-5.6%,?,26.9%
CSCc1cc(N2CCCC2)nc(-c2ccccc2)n1,-6.9%,?,-11.2%,-0.7,-9.3%
CN(N)c1ccc2c(C(F)(F)F)cc(C(F)(F)F)nc2n1,-5.5%,7.6%,-54.0%,?,-4.5%
COc1ccc(/C=N/NC(N)=S)cc1,5.62µM*,?,6.31µM*,12.7,4.5%
CCn1cc(C(=O)NCc2ccccc2)c(=O)c2cc(S(=O)(=O)N3CCCCCC3)ccc21,-21.8%,.,?,-37.2,-10.2%
Cc1ccc(-n2ncc3c(NCCC4=CCCCC4)ncnc32)cc1,-8.3%,.,-12.7%,37.8,23.0%
CCOC(=O)c1ccc(OCC2c3cc(OC)c(OC)cc3CCN2C(=O)c2ccc(S(=O)(=O)N3CCCC3)cc2)cc1 (stereo unspecified),-0.4%,.,1.5%,12.2,-7.8%
SMILES,Vaccinia Venus,HCV inh,VACV mCherry inh,HCMV inh,FMDV inh
COc1ccc(S(=O)(=O)N2CCCCCC2)cc1NC(=O)CN1C(=O)NC(C)(c2ccc(C)cc2)C1=O (stereo unspecified),-21.4%,?,-26.0%,-0.4,-5.4%
O=C(Nc1ccn(Cc2c(F)c(F)cc(F)c2F)n1)c1ccc(COc2ccccc2Cl)cc1,?,12.6µM*,-23.9%,-70.8*,-16.0%
COc1ccc(NCc2nc3ccccc3n2CCOc2ccc(C)cc2)cc1,?,8.91µM*,-26.3%,?,?
CCCN(CC(=O)Nc1ccccc1C)C(=O)c1ccc(S(=O)(=O)N2CCCCCC2)cc1,-14.9%,-18.8%,-0.5%,5.8,-16.2%
CC(C)NC(=O)Nc1ccc(Br)cc1Cl,-3.4%,?,i,-61.2*,-22.6%
COc1ccc(Cn2nnnc2C(c2ccccn2)N2CCN(c3ccc(O)cc3)CC2)cc1 (stereo unspecified),-12.3%,.,-6.7%,.,.
O=[N+]([O-])c1ccc(N/N=C/c2sc(N3CCOCC3)nc2-c2ccccc2)c(S(=O)(=O)Nc2ccc(Cl)cc2)c1,.,2.51µM*,.,-88.3*,?
COc1cc(NC(=O)c2cccs2)c(OC)cc1NC(=O)c1cccs1,-12.9%,-11.9%,-14.7%,.,-15.9%
CC1CCN(c2nc(CN3CCCCC3)nc3scc(-c4ccccc4)c23)CC1,-15.3%,?,-24.1%,?,31.6µM*
COc1cc(OC)c(NC(=O)c2c(C)oc3nc(C)nc(N4CCOCC4)c23)cc1Cl,-10.3%,.,i,-34.2,10.2%
CC(=O)Nc1ccc(NC(=O)c2nc(SCc3ccccc3F)ncc2Cl)cc1,-17.7%,.,16.8%,.,.
Cc1ccc(NC(=O)Cn2c(C)cc(C)c(C#N)c2=O)cc1,-6.1%,.,3.1%,-8.4,-24.7%
CC1(C)CC(N2CCN(Cc3ccccc3)CC2)=CC(=[N+]2CCCCC2)C1,-19.9%,?,i,+,?
Cc1ccc(C(=O)N/N=C\c2ccc[nH]2)cn1,8.7%,8.91µM*,-9.4%,-21.4,27.4%
CCCOc1ccc(-c2nc(C#N)c(N3CCN(C)CC3)o2)cc1,-14.3%,?,.,-2.0,-15.3%
Cc1ccc(C)c2[nH]c(=O)c(CN(CCN3CCCC3)C(=O)Nc3cccc(Cl)c3)cc12,-12.7%,11.2µM*,-10.0%[1.46 µM],-14.0,-13.7%
O=C(c1cc(-c2ccc(Br)cc2)n[nH]1)N1CCN(S(=O)(=O)c2ccc(Br)s2)CC1,-21.3%,.,-26.3%,+,?
COc1cccc(-c2cccc(NC(=O)C3CCN(CCCn4cccn4)CC3)c2)c1,-11.3%,.,-17.0%,-30.9,-9.5%
O=C(Nc1ccccc1C(=O)Nc1ccccc1C(=O)O)c1ccccc1,-10.9%,-28.0%,-18.9%,-60.2*,0.0%
CCCn1c(=O)n(C)c(=O)c2c(SCC(=O)Nc3cc(C)on3)nc(C(C)(C)C)nc21,.,10µM*,.,-2.8,?
COc1ccc(CCNC(=O)[C@H](C)N2C(=O)N3CCc4c([nH]c5ccccc45)[C@@]3(C)C2=O)cc1OC,-19.0%,1µM*,-7.2%,-29.4,?
COCCn1c(SCC(=O)Nc2ccccc2)nc2c(oc3ccccc32)c1=O,-18.7%,-3.0%,i,-17.4,-5.8%
CC(CCN1C(Nc2ccccc2)=NC[C@@H]1Cc1ccccc1)c1ccccc1 (stereo partly specified),-12.7%,-10.9%,?,-60.8*,-7.4%
Cc1cc(C(=O)CSc2nc(N)cc(=O)[nH]2)c(C)n1-c1ccc(OC(F)F)cc1,?,?,?,-106.3*,3.55µM*
Nc1ccc(Nc2nc(-c3cc4ccccc4oc3=O)cs2)cc1,-15.1%,-6.6%,?,-60.9*,0.0%
COc1ccc(-c2c(C)oc3c(CN4CCN(C)CC4)c(O)ccc3c2=O)cc1,-11.5%,16.8%,-18.0%,-62.5*,-10.0%
CCc1cccc(C)c1NC(=O)c1cc(S(=O)(=O)N2CCN(c3ccccc3)CC2)ccc1F,-3.3%,.,-18.5%,-9.1,?
CCOC(=O)c1cc2c(=Cc3ccc(N(C)C)cc3)c3ccccc3n2[n+]1C,133.9%,?,162.4%,-87.8*,17.8µM*
